Screening results deposited in PubChem by ICCB-Longwood Screening Facility, Harvard Medical School.
Only a selection was taken, and hits are over-represented in it overall.
VACV E9 pol inh – vaccinia E9 polymerase processive synthesis inhibition. in vitro processive DNA synthesis, absorbance read-out; active compounds read low. normalized absorbance, % (no concentration beside the values). 46,000 compounds, 0.94% hits. AID 493162; in the data active = normalized absorbance mostly below about 85%, no sharp cut-off; inactive = mostly above about 86%
* hit, by the source's call; ! = not confirmed by another sample.

SMILES | VACV E9 pol inh
S=c1nc2[nH]c(=S)[nH]c(=S)c2c(-c2ccco2)[nH]1 | 60*
CCCOc1ccc(N)cc1N | 100
CS(=O)(=O)c1ccc(/C=C/c2ccc(Cl)cc2)cc1 | 97
CCN(CC)CCOC(=O)C(c1ccccc1)c1ccccc1 | 103
COc1ccc(C(=O)N2CCc3cc(OC)c(OC)cc3C2C)cc1 (stereo not given) | 91
O=C1C2C3C=CC(C3)C2C(=O)N1c1ccccn1 (stereo not given) | 98
COc1ccc2c(ccc(/C=C3\Sc4ccccc4N3C)[n+]2C)c1 | 20*
Nc1nccc(-c2ccco2)n1 | 98
O=C(O)CCC(=O)Nc1cccc(-c2nc3ccccc3[nH]2)c1 | 99
CS(=O)(=O)N1CCN=C1SCc1cccc2ccccc12 | 51*
Cc1c(C(=O)O)cc(-c2ccccc2)n1CCSCc1c(F)cccc1Cl | 82*
CCOC(=O)c1ccc(N=C(N)SCc2ccc(Cl)cc2)cc1 | 65*
CCC(CO)NC(=S)Nc1ccccc1C (stereo not given) | 100
COc1ccc2c(c1)c(CC(=O)O)c(C)n2C(=O)c1ccc(Cl)cc1 | 100
O=C(O)CCCC(=O)Nc1nc2ccccc2[nH]1 | 97
COc1ccccc1Nc1cc(C(=O)NCCN2CCC(Cc3ccccc3)CC2)c2ccccc2n1 | 103
CS(=O)(=O)NCC(O)Cn1c2ccccc2c2ccccc21 (stereo not given) | 107
COC(=O)c1cc2oc3ccccc3c2n1CC(=O)N(C)c1ccccc1 | 106
OC(c1ccc2c(c1)OCO2)c1nccc2ccccc12 (stereo not given) | 97
COc1ccccc1CNC(=O)CSc1ccccc1 | 96
O=C1CC(c2ccc(Cl)cc2)Nc2nc3ccccc3n21 (stereo not given) | 98
Cc1cccc(-c2nnc(NC(=O)C(C)(C)C)s2)c1 | 101
C(=NCc1cccnc1)c1c2ccccc2cc2ccccc12 | 42*
Cc1cc(C)n2nc(CNS(=O)(=O)c3cccc4nsnc34)nc2n1 | 104
O=S(=O)(c1ccc(-n2cnnn2)cc1)N1CCNCC1 | 87
SMILES | VACV E9 pol inh
COC(=O)c1cc(S(=O)(=O)N2c3ccccc3CC2C)c[nH]1 (stereo not given) | 100
CN(C)CCC(c1ccc(Cl)cc1)c1ccccn1 (stereo not given) | 100
NC(N)=NC(=O)c1nc(Cl)c(N)nc1N | 63*!
Cc1csc2c(N3CC(C)OC(C)C3)ncnc12 (stereo not given) | 100
Cc1ccc(NC(=O)COc2ccc3ccccc3c2Br)cc1F | 99
c1ccc(CNC2=NCCC2)cc1 | 102
CCOC(=O)Nc1ccc(Br)cc1C(NCC(=O)OC)c1ccccc1 (stereo not given) | 98
CS(=O)(=O)N1CCN=C1SCc1ccc(Cl)c(Cl)c1 | 56*
O=C(CN1CCOCC1)N1N=C2c3ccccc3CCC2C1c1ccc(Cl)cc1 (stereo not given) | 92
S=C(Nc1ccccc1)Nc1ccc2c(c1)oc1ccccc12 | 100
O=S(=O)(c1ccc(F)cc1)N1CCN=C1SCc1ccc(F)cc1 | 115
COc1ccc(-c2coc3cc4oc(=O)c(CC(=O)O)c(C)c4cc23)cc1 | 86
OCCN(CCO)CC(O)Cn1c2ccccc2c2ccccc21 (stereo not given) | 77*
COc1cccc(Nc2ccc(C(=O)O)cc2N)c1 | 104
O=C(O)C(c1ccccc1)N1CCCCC1 (stereo not given) | 102
Cc1cc(C)n2c(SCc3ccccc3)nnc2n1 | 104
CC1=C(/C=C/C(C)=C/C=C/C(C)=C/C(=O)Nc2ccc(O)cc2)C(C)(C)CCC1 | 97
CC(=O)N(C(C)=O)c1nccc(-c2c(-c3ccccc3)noc2C)n1 | 97
CC[C@@]1(O)C[C@H](OC2CC(N(C)C)C(OC3CC(O)C(OC4CCC(=O)C(C)O4)C(C)O3)C(C)O2)c2c(cc3c(c2O)C(=O)c2c(O)cccc2C3=O)[C@H]1C(=O)OC (stereo not given in full) | 38*
Fc1cccc(Cl)c1C=NCc1ccc(Cl)cc1 | 95
Cc1ccc(C)c(N(C)C(=O)c2cc3c(s2)-c2ccccc2SC3)c1 | 92
O=S(=O)(c1cccc2cnccc12)N1CCCNCC1 | 100
CCOC(=O)c1c(C)n(Cc2ccccc2)c2ccc(OC(C)=O)cc12 | 100
Cc1nnc(C)n1/N=C/c1ccc(Cl)c(Cl)c1 | 82
Cc1ccc(-n2nc3c([n+]2[O-])CCc2nonc2-3)cc1 | 104
SMILES | VACV E9 pol inh
CCOc1cccc(=NC2CCCCC2)c2c(C)n(C)c(C)c12 | 89*
Cc1cccc2nc(CSCc3ccco3)cn12 | 80
CCS(=O)(=O)N1CCN=C1SCc1cccc2ccccc12 | 29*
O=C(CNC(=O)c1ccc(Cl)cc1)c1ccc(Cl)cc1 | 103
CC1(C)CC(=O)C2=C(C1)N=C1c3ccccc3C(=O)C1C2c1cccc(Br)c1 (stereo not given) | 101
[O-][n+]1ccccc1SC/C=C/c1ccccc1 | 98
O=C(O)CCCC(=O)Nc1ccc(-c2nc3ccccc3[nH]2)cc1 | 60*
Cc1nc2ccccn2c1-c1ccnc(=S)[nH]1 | 98
CC(=O)Oc1ccc2oc(-c3ccccc3)c(C(=O)O)c2c1 | 100
O=C(Nc1ccccc1N1CCCCC1)c1cc(Cl)sc1Cl | 121
COc1ccc(CSc2ncn[nH]2)cc1 | 104
CCOc1ccc(OCC)c(C2C(Cc3ccccc3)N3c4ccccc4C=CC3C2(C#N)C#N)c1 (stereo not given) | 100
Cc1ccc(SCC(=O)N2CCc3ccccc32)cc1 | 100
Cc1c(Cl)cccc1NCc1nc2ccccc2s1 | 94
COc1ccc(C(=O)CNC2=NCCC2)cc1 | 96
CSc1nnc2[nH]c(=O)cc(N)n12 | 100
N=C1C(c2nc3ccccc3c(=O)[nH]2)=C(O)CN1c1ccccc1 | 102
CCOc1ccccc1C(=O)NC1CCCCCC1 | 99
